Compound activity deposited in PubChem BioAssay by National Center for Advancing Translational Sciences (NCATS).
Sampled rows, rich in hits. Any-hit rate of the full collection: about 21%.
Shiga toxin inh – blocks Shiga toxin action in Vero cells; Vero cells, Shiga toxin protein synthesis inhibition reporter; inhibition, % at 38.7 µM; hit rate 9.2% among 290,000; AID 2315; in the data active = inhibition mostly above about 28%, no sharp cut-off; inactive = mostly below about 43%; note: 0% is about no effect
Pf growth 48h – P. falciparum growth inhibition at 48 hours (one generation); P. falciparum luciferase growth in erythrocytes, 48 h; Potency, µM (titrated, usually from 28.7 µM), for the others: top-dose activity change, negative = inhibition, usual class: inhibitors; hit rate 5.9% among 310,000; AID 504832; active = well fitted inhibition curve with a large enough effect; inconclusive = small, poorly fitted or top-dose-only effect, or another doubt; inactive = no such curve, though single readings can be large or run the other way; note: potency is the fitted concentration of half-maximal effect; % is set by controls: 0 for no effect and ±100 for the full control effect
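Here the parasites carry a stable luciferase gene and grow inside erythrocytes in Albumax-based RPMI medium with compound for one erythrocytic cycle. Activity is scored as loss of luminescent signal.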
CHX counter – affects cycloheximide protein synthesis inhibition readout, counter-screen; cell reporter, cycloheximide protein synthesis inhibition counterscreen; max response, %; hit rate 12% among 300,000; AID 2314; in the data active = max response mostly above about 13%, no sharp cut-off; inactive = mostly below about 14%; note: read at 38.3 µM for the half of the compounds with a filed dose; 0% is about no effect
Pf growth 96h – P. falciparum growth inhibition at 96 hour, primary screen for plastid delayed-death inhibitors | hit rate 6.9% among 320,000 | Potency, µM (top dose mostly 28.7 µM), for inactives: at the highest dose activity change, negative = inhibition, most hits filed as inhibitors | AID 504834 | P. falciparum luciferase reporter growth, 96 h; active = well fitted inhibition curve with a large enough effect; inconclusive = small, poorly fitted or top-dose-only effect, or another doubt; inactive = no such curve, though single readings can be large or run the other way; note: potency is the fitted concentration of half-maximal effect; % is set by controls: 0 for no effect and ±100 for the full control effect
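P. falciparum expressing integrated firefly luciferase grown in erythrocytes (2% hematocrit, 0.05% parasitemia final) with compounds for 96 hours at 37 C, 5% CO2. Growth inhibition read as loss of luminescence after adding luciferase detection reagent.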
SARS PLpro yeast – inhibitors of SARS-CoV papain-like protease in yeast; Potency, µM (doses to about 32.9 µM), inactives show at the highest dose activity, positive = growth rescue, most hits filed as activators; S. cerevisiae expressing SARS-CoV PLpro, growth rescue; hit rate 0.19% among 330,000; note: potency is the fitted concentration of half-maximal effect; 0% is about no effect; nearly all actives have a fitted effect of over 55% in size
NS1 function inh – influenza NS1 inhibition; Potency, µM (titrated, usually from 46.1 µM), inactives show at the highest dose activity, positive = more growth; hit rate 0.4% among 270,000; AID 2326; note: potency is the fitted concentration of half-maximal effect; actives are rising curves; nearly all actives have a fitted effect of over 50% in size
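Recovery from NS1-induced slow growth read by OD600 in budding yeast switched to galactose assay medium (pH 6.0, -URA) at 1:100 dilution. Compound 23 nl per well; the matching strain lacking NS1 serves as control.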
Starred values were filed as active, the others as inactive; u = inconclusive; x = no result shown. Unless noted, calls come from the whole dose curve.

SMILES	Shiga toxin inh	Pf growth 48h	CHX counter	Pf growth 96h	SARS PLpro yeast	NS1 function inh
c1ccc(-c2csc(Nc3ccc4c(c3)OCCO4)n2)cc1	97.2*	42.9%	54.1*	101.8%	x	6.4%
CC(C)(C)NC(=O)C(c1ccncc1)N(C(=O)Cn1nnc(-c2ccc(F)cc2)n1)c1ccccc1 (configuration not stated)	-11.1	0.0%	-3.3	14.1%	1.1%	-1.3%
O=C(Nc1ccccc1)C1=C[C@H](c2csc3ccccc23)C[C@H](OCCCCO)O1	5.5	u	12.0*	8.28µM*	-3.2%	4.2%
CCN1CCN(c2cc(C)c3cc(NC(=S)N4CCCCC4)ccc3n2)CC1	53.8	u	21.1*	u	-2.5%	5.7%
Cc1ccc(C(C(=O)NC2CCCCC2)N(Cc2ccco2)C(=O)Cn2cnc3ccccc32)cc1 (configuration not stated)	0.6	11.7µM*	7.3	-7.8%	-7.3%	6.6%
O=C(O)CC1NC(=O)N(c2ccccc2)C1=O (configuration not stated)	4.0	8.4%	-3.4	2.62µM*	2.8%	1.8%
CCN(CC)CCNc1c2c(c(C#N)c3nc4ccccc4n13)CCCC2	-8.6	10.4µM*	-3.0	x	-33.2%	-12.3%
COc1ccc(-c2nnc(NC(=O)c3ccc(S(=O)(=O)N4COCC4(C)C)cc3)o2)cc1	-5.7	11.7µM*	-5.6	-4.6%	-8.0%	-17.6%
Oc1ccc(/C=N/n2c(COc3ccccc3)n[nH]c2=S)cc1O	26.5	u	-3.7	u	9.5%	-3.4%
COc1ccc2cc(C(=O)N3CCN(c4ccc(F)cc4)CC3)[nH]c2c1	11.6	-15.0%	1.4	-5.1%	-0.7%	2.8%
CCc1c(C)nc(N)n2c(SCC(=O)Nc3ccccc3OC)nnc12	6.0	-4.3%	6.0	10.4µM*	-1.1%	5.2%
CCOC(=O)c1csc(N)n1	80.3*	125.8%	33.9*	-24.7%	-1.3%	5.7%
COc1ccc(NS(=O)(=O)c2cc(NC(=O)C3CCCO3)ccc2N2CCCCC2)cc1 (configuration not stated)	4.0	5.22µM*	0.4	u	-2.3%	x
NC(=O)NC(=O)COC(=O)c1cccnc1Nc1ccccc1F	7.3	36.6%	10.6	38.0%	0.3%	1.9%
CCN(CC(=O)NCc1ccc(F)cc1)C(=O)CN1CCN(c2cc(Cl)ccc2C)CC1	-7.5	u	-1.8	u	0.5%	-6.3%
Cc1ccccc1N=Nc1c(O)n(C)c2ccccc12	-5.6	17.3%	-3.0	183.1%	-11.0%	0.4%
CCOC(=O)C1=C(COC(=O)c2cccc(NC(C)=O)c2)NC(=O)NC1C (configuration not stated)	x	14.6%	x	14.5%	-1.3%	x
CCOC(=O)CN(C(=O)CSc1nnc(-c2ccc(OC)c(OC)c2)o1)c1ccc(F)cc1	8.2	x	-4.1	x	-5.0%	0.4%
Cn1c(=O)[nH]c(=O)c2c1nc(N1CCN(c3cccc(Cl)c3)CC1)n2CCCc1ccccc1	-10.2	15.1%	0.8	-22.0%	3.2%	-1.7%
O=C1c2ccccc2C(=O)C2OC12 (configuration not stated)	23.8	3.2%	-1.4	11.2%	-4.8%	-81.3%
CCCCc1cc(=O)oc2cc(C)cc(OC(C)C(=O)NCC3CCC(C(=O)O)CC3)c12 (configuration not stated)	-3.4	u	1.0	9.28µM*	-1.6%	4.7%
Cc1ccc2nc(SCC(=O)c3c[nH]c4ccccc34)[nH]c2c1	70.5*	2.94µM*	18.5	u	0.9%	5.7%
COC(=O)c1ccc(NC(=O)COC(=O)c2nc3nccc(C)n3n2)cc1	-6.0	8.6%	7.5	u	-1.3%	x
CCOc1cc(N2CCOCC2)c(OCC)cc1NC(=O)COc1ccc2ccc(=O)oc2c1	-4.5	10.2%	-2.8	28.1%	9.0%	-0.4%
O=C(Cc1ccc(Cl)cc1)NCc1ccccc1Cl	115.4	118.9%	49.5*	11.7%	1.2%	x
SMILES	Shiga toxin inh	Pf growth 48h	CHX counter	Pf growth 96h	SARS PLpro yeast	NS1 function inh
COc1ccc(NC(=O)Cc2nnc(SCC(=O)Nc3ccccc3)n2C)cc1	4.5	9.5%	-5.3	173.8%	-1.7%	8.0%
CSc1nc(C)c2c(n1)N(c1ccc(C(C)C)cc1)CC2	-7.4	3.6%	-3.3	90.3%	2.1%	4.4%
COc1ccc(OC)c2sc(N3CCCCC3)nc12	66.2*	30.4%	35.9*	39.3%	-8.2%	-19.4%
CC(C)C(=O)Nc1cccc(NC(=S)NC(=O)c2ccccc2Cl)c1	13.7	1.5%	25.0*	9.4%	2.9%	-11.1%
S=C(Nc1ccccc1)Nc1ccc(Br)cc1	30.8	u	14.9*	-4.4%	-5.0%	-54.2%
CCCCCCc1cc2cc(-c3nnc(-c4ccccc4OC)o3)c(=O)oc2cc1O	-29.7	3.7µM*	-6.4	x	-15.1%	4.0%
CC(=O)Nc1ccc(S(=O)(=O)NCCCc2ccccc2)cc1	x	-0.3%	4.0	-6.3%	0.4%	-5.9%
Cc1ccc2[nH]c(=O)c(COC(=O)c3cccs3)cc2c1	-7.8	-6.2%	-1.4	47.1%	12.8%	-2.6%
CC1=C(C(=O)OC(C)C)C(c2coc3ccccc3c2=O)C2=C(CCCC2=O)N1 (configuration not stated)	-6.8	x	-3.3	-7.8%	-0.3%	4.3%
O=C(NCCc1nnc2ccc(NCc3cccnc3)nn12)c1ccccc1F	-17.0	-6.6%	-1.5	8.1%	4.6%	x
CCn1c(C)c(C)c2cc(C(=O)NCCc3ccco3)ccc21	35.8*	u	16.0	16.2%	-29.4%	-7.7%
COC(=O)c1c(C)[nH]c(C(=O)CSc2ccc(Cl)cc2)c1C	42.0	146.9%	30.3*	x	-3.3%	-3.8%
O=[N+]([O-])c1ccc(/C=C2\CCC(C3=CCCC3)=C2N2CCOCC2)cc1	35.0	44.1%	24.3*	110.7%	-63.8%	-38.1%
COc1ccc(/C=N/n2cnn(Cc3ccccc3Cl)c2=S)cc1	44.1	412.5%	35.6*	-2.8%	1.9%	x
O=c1c2ccc([N+](=O)[O-])cc2ncn1CCOc1ccccc1	54.1*	u	20.1*	u	-0.9%	2.7%
COC(=O)CN(C(=S)Nc1ccc(F)cc1)C1CC(=O)N(c2ccc(OC)cc2)C1=O (configuration not stated)	-2.8	-9.3%	1.2	8.8%	1.5%	15.4%
O=C(c1ccccc1)N1CCN(CC#Cc2ccccc2)CC1	81.5*	58.8%	28.8*	140.7%	0.9%	-18.6%
Cc1cc(Nc2ccccc2)nc(NCc2ccccc2)n1	16.8	0.586µM*	2.0	u	-28.7%	-46.7%
CCC1CCCCN1C(=O)COc1ccc2c3c(c(=O)oc2c1)CCC3 (configuration not stated)	x	u	x	u	-4.3%	x
CC(C)(C)NC(=O)CCN(/N=C/c1ccccc1F)C1=NS(=O)(=O)c2ccccc21	-2.3	0.0%	-5.6	-24.3%	6.1%	6.8%
COCCNC(=O)c1cc(C(=O)CC(C)C)c[nH]1	11.6	-2.9%	-5.1	9.2%	-0.3%	7.2%
C/C(=N\Nc1nc2ccccc2[nH]1)c1ccc(C)o1	29.9*	u	37.8*	-11.8%	-12.7%	-16.4%
